# According to PubChem BioAssay (NCATS):
# Assay: High-throughput drug toxicity screening in the BPDCN cell line Cal-1 (AID 1224825)
# Details: Cal-1 BPDCN cell viability, qHTS; at 45.8 µM (top of the series) unless noted
# Excerpt: Blastic plasmacytoid dendritic cell neoplasm (BPDCN) is a rare, aggressive and largely incurable hematologic malignancy originating from plasmacytoid dendritic cells (pDCs). Although an initial response to chemotherapy is common, BPDCN prognosis is extremely poor and most patients relapse with drug-resistant disease leading to a median overall survival of ~1 year after diagnosis. To explore novel potential therapeutic strategies in BPDCN, we performed a high-throughput drug toxicity screening in BPDCN cell liens, using of a library of 1,912 small molecules, enriched for compounds that are either approved or in early stages of development for cancer therapy.
# A total of 500 exponentially growing Cal-1 cells were seeded per well in 5 uL of media (RPMI + Glutamine, without phenol red plus10% FBS and 1X Pen/Strep) into 1536-well solid white high base tissue culture treated Greiner One Bio Plates (789173-F), using a multidrop combi dispenser and a small sterile cassette. Compounds and controls totaling 23nL per well (negative control DMSO and positive control 9.2 uM Bortezomib-final) were immediately added to the plates using a 1536 head pin tool from Kalypsys. The plates were then covered with stainless steel gasket lids from Kalypsys and incubated for 48 hours at 37C under 95% relative humidity with 5% CO2. After 48 hours, the plates were removed and allowed to reach room temperature before 3 uL of Cell Titer Glo reagent (Promega) were added using an Aurora Flying Reagent Dispenser Bioraptor. The plates were then spun at 1000 rpms to remove bubbles and incubated for 15 minutes at room temperature before reading on a ViewLux using a luminescent filter with a 10 second exposure. The relative luciferase units were used to calculated percent activity using DMSO as 100% and Bortezomib as 0%.
row,SMILES,viability (% of control) [%]
1,N#CC(=Cc1ccc(O)c(O)c1)C(=O)NCc1ccccc1,45.8
2,C[C@@]12C[C@@]3(O)O[C@@H](O1)[C@]1(COC(=O)c4ccccc4)[C@@H]3C[C@@]12O[C@@H]1O[C@H](CO)[C@@H](O)[C@H](O)[C@@H]1O,109
3,Cc1cn([C@@H]2O[C@H](CO)[C@@H](O)[C@H]2F)c(=O)[nH]c1=O,72.5
4,CC(C=CC=C(C)C=CC1=C(C)CCCC1(C)C)=CC=CC=C(C)C=CC=C(C)C=CC1=C(C)CCCC1(C)C,10
5,COc1ccc([C@@H]2CNC(=O)C2)cc1OC1CCCC1,108
6,C[C@H](CCC(=O)O)[C@H]1CCC2C3C[C@H](O)[C@@H]4C[C@H](O)CC[C@]4(C)C3CC[C@@]21C (stereo not given in full),120
7,CCOC(=O)C1=C(C)NC(=S)NC1c1cccc(O)c1 (stereo not given),19.3
8,OCCN1C[C@H](O)[C@@H](O)[C@H](O)[C@@H]1CO,103
9,CCN(CC)Cc1ccc2cc(COC(=O)Nc3ccc(C(=O)NO)cc3)ccc2c1,4.07
10,CC[C@H]1OC(=O)[C@H](C)[C@@H](O[C@H]2C[C@@](C)(OC)[C@@H](O)[C@H](C)O2)[C@H](C)[C@@H](O[C@@H]2O[C@H](C)C[C@H](N(C)C)[C@@H]2O)[C@](C)(OC)C[C@@H](C)C(=O)[C@H](C)[C@@H](O)[C@]1(C)O,108
11,Cc1cc(Nc2ncc3c(n2)N(C)C(=O)N(c2cc(NC(=O)c4cccc(C(F)(F)F)c4)ccc2C)C3)n(C)n1,7.39
12,CC(Cc1ccc(O)c(O)c1)(NN)C(=O)O (stereo not given),91.3
13,C=CC(=O)Nc1ccc2ncnc(Nc3ccc(OCc4cccc(F)c4)c(Cl)c3)c2c1,2.97
14,C=CC(=O)N1CCc2ccc(-n3c(=O)ccc4cnc5ccc(-c6cnn(C)c6)cc5c43)cc21,2.44
15,C[C@@H]1CC[C@@]2(OC1)OC1CC3C4CC=C5CC(O)CCC5(C)C4CCC3(C)C1[C@@H]2C (stereo not given in full),115
16,CC(C)(O)[C@H]1CC[C@@](C)([C@H]2[C@@H](O)C[C@@]3(C)[C@@H]4C[C@H](O[C@@H]5O[C@H](CO)[C@@H](O)[C@H](O)[C@@H]5O)[C@H]5C(C)(C)[C@@H](O[C@@H]6OC[C@@H](O)[C@H](O)[C@@H]6O)CC[C@@]56C[C@@]46CC[C@]23C)O1,112
17,NC(=O)c1ncn([C@@H]2O[C@H](CO)[C@@H](O)[C@@H]2O)c1N,112
18,NC(=NCCCCCCN=C(N)N=C(N)Nc1ccc(Cl)cc1)N=C(N)Nc1ccc(Cl)cc1,2.49
19,O=C(CCCCCCC(=O)Nc1cccnc1)NO,10.1
20,CN[C@H](CC(C)C)C(=O)N[C@H]1C(=O)N[C@@H](CC(N)=O)C(=O)N[C@@H]2C(=O)N[C@H]3C(=O)N[C@H](C(=O)N[C@H](C(=O)O)c4cc(O)cc(O)c4-c4cc3ccc4O)[C@H](O)c3ccc(c(Cl)c3)Oc3cc2cc(c3O[C@@H]2O[C@H](CO)[C@@H](O)[C@H](O)[C@@H]2O[C@H]2C[C@](C)(N)[C@H](O)[C@H](C)O2)Oc2ccc(cc2Cl)[C@H]1O,93.1

row,SMILES,viability (% of control) [%]
1,O=c1c(O)c(-c2ccc(O)c(O)c2)oc2cc(O)ccc12,2.16
2,O=C1CSC(=O)N1C(CCc1ccncc1)COc1ccc(-c2cccc([N+](=O)[O-])c2)cc1 (stereo not given),33
3,CC(C)C[C@H](NC(=O)CNC(=O)c1cc(Cl)ccc1Cl)B1OC(=O)CC(CC(=O)O)(C(=O)O)O1 (stereo not given in full),3.61
4,CNC(=O)c1ccc(Nc2cc(Nc3ccccc3S(=O)(=O)C(C)C)c3cc[nH]c3n2)nc1,3.36
5,COc1ccc(C(C)=O)c(O)c1,35.9
6,OCc1ccccc1O[C@@H]1O[C@H](CO)[C@H](O)[C@H](O)[C@H]1O,108
7,Cn1cc(C=CC(=O)c2cccc(F)c2)cc1C=CC(=O)NO,4.87
8,CCCCOc1ccc(C(=O)Nc2ccc(F)cc2F)cc1,105
9,C=CC[C@@H]1C=C(C)C[C@H](C)C[C@H](OC)[C@H]2O[C@@](O)(C(=O)C(=O)N3CCCC[C@H]3C(=O)O[C@H](C(C)=C[C@@H]3CC[C@H](O)[C@H](OC)C3)[C@@H](C)[C@@H](O)CC1=O)[C@@H](C)C[C@@H]2OC,44.2
10,c1cc(CN2CCCNCCNCCCNCC2)ccc1CN1CCCNCCNCCCNCC1,120
11,COc1cc(C)c(C=CC(C)=CC=CC(C)=CC(=O)O)c(C)c1C,94.9
12,CCOc1cc2c(c(F)c1OCC)C(=N)N(CC(=O)c1cc(N3CCOCC3)c(OC)c(C(C)(C)C)c1)C2,2.82
13,COC(=O)[C@@H]1[C@H]2C[C@@H]3c4[nH]c5ccccc5c4CCN3C[C@@H]2CC[C@@H]1O,21.8
14,COc1cc(OC)c(C=CS(=O)(=O)Cc2ccc(OC)c(NCC(=O)O)c2)c(OC)c1,8.09
15,CCCCCCCCCCCCc1ccc(S(=O)(=O)Nc2nncs2)cc1,105
16,N#Cc1ccc(COC[C@H]2O[C@@H](n3c(NCc4ccc(Cl)c(Cl)c4)nc4c(N)ncnc43)[C@@H](O)[C@@H]2O)cc1,3.42
17,CC(C)[C@H](CO)Nc1nc(Nc2cccc(Cl)c2)c2ncn(C(C)C)c2n1,1.87
18,O=C(O)c1ccc(Nc2ncc3c(n2)-c2ccc(Cl)cc2C(c2c(F)cccc2F)=NC3)cc1,18.2
19,Cc1ncc(-c2ccnc(Nc3ccc(S(C)(=O)=O)cc3)n2)n1C(C)C,4.48
20,Nc1nc(N)c2nc(-c3cccc(O)c3)c(-c3cccc(O)c3)nc2n1,5.3
